# Results from PubChem BioAssay (EPA / NIEHS).
# Calls of active or inactive are those of the source. Rule for the calls: active = hit-call score of the fitted dose curve at least 0.9, where 1 is the maximum; inactive = score below 0.9.
# Key:
# Conditions in all cases: mRNA level, 48 h; actives raise or lower the signal
# HGF (gene 3082) = experiment: LTEA_HepaRG_HGF: Life Technologies and Expression Analysis (LTEA) Assay for Hepatocyte Growth Facto (HGF) using HepaRG (AID 2283505)
# How it was run: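 Using HepaRG monolayers kept in 0.5% DMSO, chemicals were tested in duplicate over eight half-log concentrations from 100 uM for 48 h. Endpoint: HGF mRNA change relative to DMSO, normalized to ACTB/GAPDH/POLR2A.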
# [1] = read-out: Insulin Like Growth Factor 1 (IGF1), IGF1 (gene 3479); experiment: LTEA_HepaRG_IGF1: Life Technologies and Expression Analysis (LTEA) Assay for Insulin Like Growth Factor 1 (IGF1) using HepaRG (AID 2283506)
# How it was run: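 Expression measured by TaqMan qRT-PCR on a Fluidigm array, with three housekeeping genes for normalisation, after 48 h treatment of HepaRG cells. Top concentration 100 uM with half-log steps, 0.5% DMSO vehicle, bidirectional fit.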
# [2] = read-out: Intercellular Adhesion Molecule 1 (ICAM1), ICAM1 (gene 3383); experiment: LTEA_HepaRG_ICAM1: Life Technologies and Expression Analysis (LTEA) Assay for Intercellular Adhesion Molecule 1 (ICAM1) using HepaRG (AID 2283507)
# How it was run: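 Using the human liver line HepaRG, compounds are tested in duplicate over 48 h at concentrations up to 100 uM. Expression is determined by TaqMan qRT-PCR, normalized to endogenous controls, and analysed relative to 0.5% DMSO vehicle.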
# [3] = read-out: Insulin-like growth factor-binding protein 1 (IGFBP1), IGFBP1 (gene 3484); experiment: LTEA_HepaRG_IGFBP1: Life Technologies and Expression Analysis (LTEA) Assay for Insulin-like growth factor-binding protein 1 (IGFBP1) using HepaRG (AID 2283508)
# How it was run: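 HepaRG, 48 h, 8 conc. (max 100 uM, half-log), duplicates, 0.5% DMSO. Readout: TaqMan qRT-PCR, ACTB/GAPDH/POLR2A normalisation. Fit: bidirectional vs DMSO.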
# [4] = read-out: Interleukin 6 Receptor (IL6R), IL6R (gene 3570); experiment: LTEA_HepaRG_IL6R: Life Technologies and Expression Analysis (LTEA) Assay for Interleukin 6 Receptor (IL6R) using HepaRG (AID 2283510);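 for AC50: TaqMan qRT-PCR signal normalized to ACTB GAPDH and POLR2A housekeeping genes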
# How it was run: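 IL6R transcript level by qRT-PCR after 48 h chemical exposure (8-point, half-log, max 100 uM, 0.5% DMSO vehicle) of HepaRG cells in serum-free induction medium. Normalized to three housekeeping genes; curves fitted in both directions relative to DMSO.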
# [5] = read-out: Potassium channel subfamily K member 1 (KCNK1), KCNK1 (gene 3775); experiment: LTEA_HepaRG_KCNK1: Life Technologies and Expression Analysis (LTEA) Assay for Potassium channel subfamily K member 1 (KCNK1) using HepaRG (AID 2283511)
# How it was run: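 KCNK1 transcript measured by TaqMan qRT-PCR against three housekeeping genes, after HepaRG cells were treated 48 h with eight half-log concentrations (top 100 uM, 0.5% DMSO). Curves fitted bidirectionally relative to vehicle.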
# [6] = read-out: Keratin 19 (KRT19), KRT19 (gene 3880); experiment: LTEA_HepaRG_KRT19: Life Technologies and Expression Analysis (LTEA) Assay for Keratin 19 (KRT19) using HepaRG (AID 2283512)
# How it was run: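 Readout is qRT-PCR of KRT19 mRNA, normalized to ACTB, GAPDH and POLR2A, from HepaRG cells treated 48 h with eight-point half-log dilutions topping at 100 uM. Activity in either direction is scored relative to 0.5% DMSO vehicle.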
# [7] = read-out: JUN Transcription Factor, JUN (gene 3725); experiment: LTEA_HepaRG_JUN: Life Technologies and Expression Analysis (LTEA) Assay for JUN Transcription Factor using HepaRG (AID 2283513)
# How it was run: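 mRNA measured by TaqMan qRT-PCR after 48 h chemical exposure of HepaRG cultures; normalization to three housekeeping genes. Duplicate eight-point half-log curves from 100 uM in 0.5% DMSO; gain or loss fitted against DMSO baseline.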
# [8] = read-out: Lipase C (LIPC), LIPC (gene 3990); experiment: LTEA_HepaRG_LIPC: Life Technologies and Expression Analysis (LTEA) Assay for Lipase C (LIPC) using HepaRG (AID 2283514)
# How it was run: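 LIPC expression was quantified by qRT-PCR against three housekeeping genes (ACTB, GAPDH, POLR2A). Differentiated human HepaRG cells received eight half-log doses (top 100 uM, 0.5% DMSO) in duplicate for 48 h; fitting bidirectional relative to DMSO.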
# [9] = read-out: Lipoprotein lipase (LPL), LPL (gene 4023); experiment: LTEA_HepaRG_LPL: Life Technologies and Expression Analysis (LTEA) Assay for Lipoprotein lipase (LPL) using HepaRG (AID 2283515)
# How it was run: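 LPL transcript levels quantified by TaqMan qRT-PCR against three housekeeping genes after 48 h chemical treatment of HepaRG cells. Eight-point half-log series from 100 uM in 0.5% DMSO, tested in duplicate; bidirectional fitting versus vehicle.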
# [10] = read-out: MicroRNA 122 (MIR122), gene 406906; experiment: LTEA_HepaRG_MIR122: Life Technologies and Expression Analysis (LTEA) Assay for MicroRNA 122 (MIR122) using HepaRG (AID 2283516); note: the transcript read is the microRNA miR-122
# How it was run: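 Expression measured by microfluidic qRT-PCR with three housekeeping genes for normalisation, after 48 h treatment of HepaRG cultures. Eight concentrations (top 100 uM, half-log steps, 0.5% DMSO vehicle) in duplicate; gain or loss fitted relative to vehicle.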
# [11] = read-out: matrix metalloproteinase-10 (MMP10), MMP10 (gene 4319); experiment: LTEA_HepaRG_MMP10: Life Technologies and Expression Analysis (LTEA) Assay for matrix metalloproteinase-10 (MMP10) using HepaRG (AID 2283517)
# How it was run: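 Expression measured by TaqMan qRT-PCR with ACTB/GAPDH/POLR2A normalisation after 48 h chemical exposure of HepaRG cells. Eight half-log concentrations, top 100 uM, 0.5% DMSO vehicle, duplicates; gain or loss fitted against vehicle.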
# MYC, MYC (gene 4609) = experiment: LTEA_HepaRG_MYC: Life Technologies and Expression Analysis (LTEA) Assay for MYC using HepaRG (AID 2283518)
# How it was run: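 Expression changes were scored by TaqMan qRT-PCR with ACTB, GAPDH and POLR2A normalization. Cultures in serum-free induction medium received duplicate 8-point concentration series, highest 100 uM, for 48 h; DMSO (0.5%) served as baseline.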
# [12] = read-out: matrix metalloproteinase-3 (MMP3), MMP3 (gene 4314); experiment: LTEA_HepaRG_MMP3: Life Technologies and Expression Analysis (LTEA) Assay for matrix metalloproteinase-3 (MMP3) using HepaRG (AID 2283519)
# How it was run: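 Fluidigm-based TaqMan qRT-PCR, normalized to ACTB, GAPDH and POLR2A and fitted bidirectionally versus 0.5% DMSO, measured transcript levels. Treatment: duplicate 48 h exposures of HepaRG cells, ~100,000/well, to eight half-log concentrations topping at 100 uM.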
# [13] = read-out: Paternally Expressed 10 (PEG10), PEG10 (gene 23089); experiment: LTEA_HepaRG_PEG10: Life Technologies and Expression Analysis (LTEA) Assay for Paternally Expressed 10 (PEG10) using HepaRG (AID 2283520)
# How it was run: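 PEG10 transcript measured by Fluidigm qRT-PCR, normalized to three housekeeping genes, in HepaRG cells treated 48 h (highest 100 uM, half-log steps, 0.5% DMSO vehicle). Cells plated 48 h before switching to serum-free induction medium.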
# [14] = read-out: Nuclear factor NF-kappa-B p105 subunit (Homo sapiens) (UniProt P19838); experiment: LTEA_HepaRG_NFKB1: Life Technologies and Expression Analysis (LTEA) Assay for Nuclear Factor Kappa B Subunit 1 (NFKB1) using HepaRG (AID 2283521);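 note: TaqMan qRT-PCR transcript normalised to ACTB GAPDH and POLR2A housekeeping genes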
# How it was run: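 Differentiated human HepaRG cells in serum-free induction medium with 0.5% DMSO were exposed for 48 h to eight half-log concentrations, top 100 uM, in duplicate. NFKB1 mRNA measured by Fluidigm TaqMan qRT-PCR, normalised to ACTB, GAPDH and POLR2A; bidirectional fit versus DMSO.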
# [15] = read-out: Protein phosphatase 2A (PPP2R4), PTPA (gene 5524); experiment: LTEA_HepaRG_PPP2R4: Life Technologies and Expression Analysis (LTEA) Assay for Protein phosphatase 2A (PPP2R4) using HepaRG (AID 2283522)
# How it was run: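 Expression was quantified by Fluidigm qRT-PCR normalised to three housekeeping genes after 48 h treatment. Human HepaRG cells received an 8-point series from 100 µM downward by half-logs, in duplicate with 0.5% DMSO vehicle and 1 mM phenobarbital as induction control.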
# [16] = read-out: Phosphatase and tensin (PTEN), PTEN (gene 5728); experiment: LTEA_HepaRG_PTEN: Life Technologies and Expression Analysis (LTEA) Assay for Phosphatase and tensin (PTEN) using HepaRG (AID 2283523)
# How it was run: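 Read-out: TaqMan qRT-PCR of PTEN transcript, normalized to three housekeeping genes, fitted in both directions against 0.5% DMSO. Differentiated human HepaRG cultures received chemicals for 48 h, eight-point half-log series topping at 100 uM.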
# [17] = read-out: solute carrier (SLC22A1), SLC22A1 (gene 6580); experiment: LTEA_HepaRG_SLC22A1: Life Technologies and Expression Analysis (LTEA) Assay for solute carrier (SLC22A1) using HepaRG (AID 2283524)
# How it was run: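 Transcript level of SLC22A1 quantified by qRT-PCR (normalized to three housekeeping genes) after 48 h chemical exposure of HepaRG cells, eight concentrations up to 100 µM, half-log steps, 0.5% DMSO vehicle. Gain or loss relative to DMSO fitted bidirectionally.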
# [18] = read-out: NAD(P)H dehydrogenase [quinone] 1 (NQO1), NQO1 (gene 1728); experiment: LTEA_HepaRG_NQO1: Life Technologies and Expression Analysis (LTEA) Assay for NAD(P)H dehydrogenase [quinone] 1 (NQO1) using HepaRG (AID 2283526)
# How it was run: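 NQO1 transcript induction or loss measured by TaqMan qRT-PCR, referenced to three housekeeping genes and fitted bidirectionally against 0.5% DMSO. HepaRG cultures exposed 48 h, duplicate, eight-point half-log series, top 100 uM.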
# Sequence of Nuclear factor NF-kappa-B p105 subunit (Homo sapiens) (P19838 whole entry, looked up): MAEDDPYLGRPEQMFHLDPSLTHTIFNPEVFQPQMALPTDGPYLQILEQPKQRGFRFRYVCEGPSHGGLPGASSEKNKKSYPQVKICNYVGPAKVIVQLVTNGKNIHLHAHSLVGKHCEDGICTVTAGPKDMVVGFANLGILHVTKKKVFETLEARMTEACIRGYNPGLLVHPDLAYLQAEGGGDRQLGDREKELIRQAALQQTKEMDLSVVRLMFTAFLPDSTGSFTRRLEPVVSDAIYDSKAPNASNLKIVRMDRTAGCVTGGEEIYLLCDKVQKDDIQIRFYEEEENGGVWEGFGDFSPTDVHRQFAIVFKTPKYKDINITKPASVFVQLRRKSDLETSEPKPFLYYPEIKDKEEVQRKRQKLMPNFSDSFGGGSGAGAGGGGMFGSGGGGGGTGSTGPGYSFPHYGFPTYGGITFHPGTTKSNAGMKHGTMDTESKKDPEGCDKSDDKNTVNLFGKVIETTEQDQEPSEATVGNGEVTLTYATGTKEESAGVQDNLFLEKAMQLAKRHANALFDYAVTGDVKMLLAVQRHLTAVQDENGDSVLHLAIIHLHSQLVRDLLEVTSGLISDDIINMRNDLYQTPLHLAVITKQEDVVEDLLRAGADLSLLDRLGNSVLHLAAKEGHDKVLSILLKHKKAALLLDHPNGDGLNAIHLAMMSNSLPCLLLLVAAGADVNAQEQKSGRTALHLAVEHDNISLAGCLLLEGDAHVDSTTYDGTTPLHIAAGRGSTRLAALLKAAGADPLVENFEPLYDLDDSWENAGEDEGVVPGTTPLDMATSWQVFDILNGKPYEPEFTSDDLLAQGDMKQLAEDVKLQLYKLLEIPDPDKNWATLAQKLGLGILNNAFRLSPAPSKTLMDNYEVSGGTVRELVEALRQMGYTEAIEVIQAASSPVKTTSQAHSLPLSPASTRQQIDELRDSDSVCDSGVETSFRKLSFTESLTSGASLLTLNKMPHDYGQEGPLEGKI
smiles,measurement,setting,value
CCCCCCCCCCCCc1cccc(S(=O)(=O)O)c1,outcome,HGF (gene 3082),inactive
same,outcome,[1],inactive
same,outcome,[2],inactive
same,outcome,[3],inactive
same,outcome,[4],inactive
same,outcome,[5],inactive
same,AC50,[6],76.1 µM (active)
same,outcome,[7],inactive
same,outcome,[8],inactive
same,AC50,[9],8.93 µM (active)
same,outcome,[10],inactive
same,outcome,[11],inactive
same,outcome,"MYC, MYC (gene 4609)",inactive
same,outcome,[12],inactive
same,outcome,[13],inactive
same,outcome,[14],inactive
same,outcome,[15],inactive
same,outcome,[16],inactive
same,outcome,[17],inactive
same,outcome,[18],inactive
O=C(N[C@H]1CN2CCC1CC2)c1ccc2c(c1)OCCO2,outcome,HGF (gene 3082),inactive
same,outcome,[1],inactive
same,outcome,[2],inactive
same,outcome,[3],inactive
same,AC50,[4],12.2 µM (active)
same,outcome,[5],inactive
same,outcome,[6],inactive
same,outcome,[7],inactive
same,outcome,[8],inactive
same,outcome,[9],inactive
same,outcome,[10],inactive
same,outcome,[11],inactive
same,outcome,"MYC, MYC (gene 4609)",inactive
same,outcome,[12],inactive
same,outcome,[13],inactive
same,outcome,[15],inactive
same,outcome,[16],inactive
same,outcome,[17],inactive
same,outcome,[18],inactive
CN(C)C(=S)S,outcome,HGF (gene 3082),inactive
same,outcome,[1],inactive
same,outcome,[2],inactive
same,outcome,[3],inactive
same,outcome,[4],inactive
same,outcome,[5],inactive
same,outcome,[6],inactive
same,outcome,[7],inactive
same,outcome,[8],inactive
same,outcome,[9],inactive
same,outcome,[10],inactive
same,outcome,[11],inactive
same,outcome,"MYC, MYC (gene 4609)",inactive
same,outcome,[12],inactive
same,outcome,[13],inactive
same,outcome,[15],inactive
same,outcome,[16],inactive
same,outcome,[17],inactive
same,outcome,[18],inactive
Oc1c(Cl)cc(Cl)cc1Cl,outcome,[1],inactive
same,outcome,[2],inactive
same,outcome,[3],inactive
same,outcome,[4],inactive
same,outcome,[5],inactive
same,outcome,[6],inactive
same,outcome,[7],inactive
same,outcome,[8],inactive
same,outcome,[9],inactive
same,outcome,[10],inactive
same,outcome,[11],inactive
same,outcome,"MYC, MYC (gene 4609)",inactive
same,outcome,[12],inactive
same,outcome,[13],inactive
same,outcome,[15],inactive
same,outcome,[16],inactive
same,outcome,[17],inactive
same,outcome,[18],inactive
